{"source": "PubChem BioAssay AID1974", "about": "(The Scripps Research Institute Molecular Screening Center, 2009)", "note": "In all, about 300,000 compounds went through this assay and about 3,200 (1.1%) were called active.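 Rule for the calls: active = inhibition above the campaign mean inhibition plus 3 SD (cut at about 35% in these data); inactive = the rest.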 Shown is part of a subset that was picked to be rich in actives."}
{"biological_target": "Glutathione S-transferase omega-1 (Homo sapiens) (UniProt P78417)", "sequence (P78417 whole entry, looked up)": "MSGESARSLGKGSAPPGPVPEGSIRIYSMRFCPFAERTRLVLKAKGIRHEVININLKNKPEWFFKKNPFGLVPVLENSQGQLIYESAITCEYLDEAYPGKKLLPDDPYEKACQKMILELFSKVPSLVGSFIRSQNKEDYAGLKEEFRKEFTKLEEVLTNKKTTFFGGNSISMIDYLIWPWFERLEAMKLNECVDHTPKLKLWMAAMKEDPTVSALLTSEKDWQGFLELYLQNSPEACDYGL", "assay": "human GSTO1 enzyme inhibition – biochemical, fluorescence polarization, counter-screen for RBBP9 inhibitor project, primary screen (AID 1974);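 note: 0% = GSTO1-1 with DMSO and 100% = wells lacking GSTO1-1 enzyme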", "conditions": "recombinant GSTO1, activity-based probe fluorescence polarization; at 5.96 µM; stronger effect = higher value"}
{"smiles": "OCCn1c(-c2ccccc2)csc1=Nc1ccccc1", "inhibition": "-1.25% (inactive)"}
{"smiles": "Cc1cc(Cl)c(S(=O)(=O)N(C)C)cc1OCC(N)=O", "inhibition": "-3.27% (inactive)"}
{"smiles": "O=C(CCCn1c(SCC(=O)c2ccc(F)cc2)nc2ccccc2c1=O)NCc1ccco1", "inhibition": "5.62% (inactive)"}
{"smiles": "COCC(=O)Nc1c(I)c(C(=O)NCC(O)CO)c(I)c(C(=O)N(C)CC(O)CO)c1I", "note": "(stereo not drawn)", "inhibition": "3.24% (inactive)"}
{"smiles": "O=C(Nc1cc(-c2ccccc2)nn1-c1ccccc1F)c1ccc([N+](=O)[O-])cc1", "inhibition": "-3.44% (inactive)"}
{"smiles": "CCCC1C(=O)N2C(N(C)C)=Nc3ccc(C)cc3N2C1=O", "note": "(stereo not drawn)", "inhibition": "-1.7% (inactive)"}
{"smiles": "Cc1cccc(NS(=O)(=O)c2cc(Cl)ccc2Cl)n1", "inhibition": "-9.4% (inactive)"}
{"smiles": "COCCN1C=C2C(=O)C(C)(OC(=O)C3CCCC3)C(=O)C=C2C=C1c1ccsc1", "note": "(stereo not drawn)", "inhibition": "45.6% (active)"}
{"smiles": "COc1ccc(CCNC(=O)COC(=O)C2CCCCC2)cc1", "inhibition": "3.87% (inactive)"}
{"smiles": "CC(C)(C)n1nc(Cc2cccc3ccccc23)c(C#N)c1N", "inhibition": "26.1% (inactive)"}
{"smiles": "Cc1cc(C)cc(NC(=O)NCc2ccccn2)c1", "inhibition": "0.33% (inactive)"}
{"smiles": "CCN1CCN(c2ccc(S(=O)(=O)N3CCCCC3)cc2NC(=O)c2cccc(NC(C)=O)c2)CC1", "inhibition": "0.88% (inactive)"}
{"smiles": "COc1ccc(NC(=O)CN(C)C(=O)c2cccc(S(=O)(=O)N3CCN(c4ccccc4)CC3)c2)cc1", "inhibition": "0.96% (inactive)"}
{"smiles": "COc1ccc2c(c1)[C@H]1[C@H](CO2)[C@H](c2ccccc2)[C@]2(C)C(=O)Nc3cc(F)c(F)cc3C(=O)N12", "inhibition": "-3.75% (inactive)"}
{"smiles": "Cn1ccsc1=NC(=O)c1cc(S(=O)(=O)N2CCOCC2)ccc1Cl", "inhibition": "-4.31% (inactive)"}
{"smiles": "O=C(CNC(=O)c1cccnc1)N/N=C/c1cccnc1", "inhibition": "-0.23% (inactive)"}
{"smiles": "COc1ccc(NS(=O)(=O)c2ccc(O)c(C(=O)OCC(=O)NC3CCCCC3)c2)cc1", "inhibition": "-9.76% (inactive)"}
{"smiles": "O=C(Nc1cc(S(=O)(=O)N2CCOCC2)ccc1OCC(F)(F)F)c1ccc(N2CCCC2=O)cc1", "inhibition": "6.19% (inactive)"}
{"smiles": "CC(=O)c1c(-c2ccccc2)c2ccccc2[nH]c1=O", "inhibition": "-2.94% (inactive)"}
{"smiles": "Cc1nc2ncnn2c(C)c1CCC(=O)N1CCN(C(=O)c2ccco2)CC1", "inhibition": "50.8% (active)"}
{"smiles": "Cn1c(-c2ccco2)nc2cc3ccccc3cc21", "inhibition": "1.91% (inactive)"}
{"smiles": "COc1ccc(N2CCN(C(=O)CCNC(=O)c3ccc(Br)cc3)CC2)cc1", "inhibition": "-8.57% (inactive)"}
{"smiles": "Cc1ccsc1/C=N/NC(=O)Cc1cc(=O)[nH][nH]1", "inhibition": "37.2% (active)"}
{"smiles": "COc1ccc(C(C(=O)NC2CCCCC2)N(C(=O)CCl)c2ccccc2Cl)cc1", "note": "(stereo not drawn)", "inhibition": "38.1% (active)"}
{"smiles": "Cc1cc2nc3c(=O)n(Cc4ccccc4)c(=O)[nH]c3nc2cc1N", "inhibition": "44.9% (active)"}
{"smiles": "COc1cccc(N2CC(NS(=O)(=O)c3cccs3)CC2=O)c1", "note": "(stereo not drawn)", "inhibition": "7.08% (inactive)"}
{"smiles": "COc1ccc(N2CCN(S(=O)(=O)c3cc4c5c(c3)C(C)C(=O)N5CCC4)CC2)cc1", "note": "(stereo not drawn)", "inhibition": "8.18% (inactive)"}
{"smiles": "COc1ccc(NC(=O)CSc2nc(C)cs2)cc1", "inhibition": "4.13% (inactive)"}
{"smiles": "CCOc1ccc(CC(=O)NCCS(=O)(=O)N2CCN(c3ccccc3)CC2)cc1", "inhibition": "2.49% (inactive)"}
{"smiles": "COc1ccc(N(C(=O)c2cccnc2)S(=O)(=O)c2ccc(OC)c(OC)c2)cc1", "inhibition": "8.53% (inactive)"}
{"smiles": "CN(C)CCn1c2c(c(SCC(=O)Nc3ccccc3C(F)(F)F)nc1=O)CCCC2", "inhibition": "-0.08% (inactive)"}
{"smiles": "O=C1C(Cl)=C(N2CCOCC2)C(=O)N1c1ccccc1", "inhibition": "3.26% (inactive)"}
{"smiles": "CCN(C(=O)CSc1nnc(-c2ccc(OC(F)F)cc2)n1N)C1CCS(=O)(=O)C1", "note": "(stereo not drawn)", "inhibition": "-5.72% (inactive)"}
{"smiles": "CCC1(CC)Cc2ccccc2-c2nc(CCl)[nH]c(=O)c21", "inhibition": "84.7% (active)"}
{"smiles": "CC(Sc1nn(-c2ccc(Cl)cc2)c(=S)s1)C(=O)NCC1CCCO1", "note": "(stereo not drawn)", "inhibition": "-4.24% (inactive)"}
{"smiles": "OCc1ccc(-c2ccccc2)c(-c2ccccc2)c1", "inhibition": "0.95% (inactive)"}
{"smiles": "Cc1cccn2c(=O)nc(SCC(=O)NCc3ccccc3Cl)nc12", "inhibition": "0.44% (inactive)"}
{"smiles": "Cc1cc(=O)[nH]c(SCc2ccc(Cl)cc2)n1", "inhibition": "-4.37% (inactive)"}
{"smiles": "CC(C)Cn1c(N)c(C(=O)NCc2cccs2)c2nc3ccccc3nc21", "inhibition": "38.5% (active)"}
{"smiles": "CN(CC(=O)Nc1cccc(F)c1)C(=O)C1CSC2(C)CCC(=O)N12", "note": "(stereo not drawn)", "inhibition": "-10.9% (inactive)"}
{"smiles": "O=C(Nc1cc2c3c(c1)CC(=O)N3CCC2)c1ccccc1F", "inhibition": "-2.65% (inactive)"}
{"smiles": "COCC(C)OC(=O)c1c(N)n(CCCN2CCOCC2)c2nc3ccccc3nc12", "note": "(stereo not drawn)", "inhibition": "11.9% (inactive)"}
{"smiles": "O=C(COC(=O)CNS(=O)(=O)c1ccc(F)c(F)c1F)NC1CCCC1", "inhibition": "14.3% (inactive)"}
{"smiles": "CC(C)CC[n+]1ccn(C2=C([O-])c3ccccc3C(=O)/C2=N\\S(=O)(=O)c2ccccc2)c1", "inhibition": "70.8% (active)"}
{"smiles": "CCN(CCCNC(=O)c1ccc2c(c1)NC(=O)CN2C)c1cccc(C)c1", "inhibition": "52.9% (active)"}
{"smiles": "CC(C)N(Cc1ccccc1)C(=O)COC(=O)c1ccccc1SCC(=O)N1CCCC1", "inhibition": "8.57% (inactive)"}
{"smiles": "Cc1ccccc1NCC(=O)N/N=C\\c1ccc([N+](=O)[O-])s1", "inhibition": "15.2% (inactive)"}
{"smiles": "COC(C[C@@H](O)C[C@H](O)[C@H](C)OCc1ccccc1)OC", "inhibition": "3.16% (inactive)"}
{"smiles": "O=C(Nc1ccccc1)O/N=C1\\CCCCC1c1ccc([N+](=O)[O-])cc1[N+](=O)[O-]", "note": "(stereo not drawn)", "inhibition": "-4.23% (inactive)"}
{"smiles": "COc1ccc(-c2csc(Nc3ccc(O)cc3)n2)cc1", "inhibition": "44.8% (active)"}
{"smiles": "O=[N+]([O-])c1ncc(Br)cc1Nc1ccccc1", "inhibition": "13.4% (inactive)"}
{"smiles": "CCOc1ccc(/C=N/NC(=O)CSc2ccccn2)cc1O", "inhibition": "1.26% (inactive)"}
{"smiles": "Cc1ccc2c(c1)N(CC(=O)NCC1CCCO1)C(=O)CO2", "note": "(stereo not drawn)", "inhibition": "-3.07% (inactive)"}
{"smiles": "Cc1cc(Cl)c(S(=O)(=O)Nc2ccc3c(c2)OCCO3)cc1OCC(N)=O", "inhibition": "35.7% (active)"}
{"smiles": "Cc1ccc(C)c(-c2nnc(NC(=O)CS(=O)(=O)c3ccccc3)o2)c1", "inhibition": "9.44% (inactive)"}
{"smiles": "O=C(OCC(=O)N1CCCC1=O)c1cc(S(=O)(=O)N2CCOCC2)ccc1Cl", "inhibition": "82% (active)"}
{"smiles": "COc1ccccc1CN1CC(C(=O)NCCc2cn[nH]c2)CCC1=O", "note": "(stereo not drawn)", "inhibition": "-2.71% (inactive)"}
{"smiles": "COc1ccc(C(CNC(=O)c2ccc(NS(=O)(=O)c3ccc(F)c(C)c3)cc2)N(C)C)cc1", "note": "(stereo not drawn)", "inhibition": "-9.5% (inactive)"}
{"smiles": "O=C(CN1C(=O)c2ccccc2C1=O)NCc1ccc(C(=O)O)cc1", "inhibition": "3.69% (inactive)"}
{"smiles": "CCCNC(=O)c1c(N)n(-c2ccc(S(N)(=O)=O)cc2)c2nc3ccccc3nc12", "inhibition": "-3.18% (inactive)"}
{"smiles": "Cc1ccc([C@@H]2CC=C(C(=O)O)[C@H](c3cccc(Cl)c3)N2S(=O)(=O)c2ccc(C)cc2)cc1", "inhibition": "-107% (inactive)"}
{"smiles": "CC(=O)c1ccc(-c2ccc(Cn3c(C)nc4cc(N)c(C)nc43)cc2)cc1", "inhibition": "4.41% (inactive)"}
{"smiles": "O=C(Nc1ccc2nc3n(c(=O)c2c1)CCCC3)c1ccc(Cl)nc1", "inhibition": "-3.93% (inactive)"}
{"smiles": "CC1C(=O)Nc2ccccc2N1C(=O)c1c(F)cccc1F", "note": "(stereo not drawn)", "inhibition": "4.45% (inactive)"}
{"smiles": "COc1cc(CC(=O)N/N=C/c2ccccc2)c([N+](=O)[O-])cc1OC", "inhibition": "-0.51% (inactive)"}
{"smiles": "CC(=O)N(C1=C(Cl)C(=O)c2ccccc2C1=O)c1ccc(C(=O)O)cc1", "inhibition": "79.7% (active)"}
{"smiles": "NC(=S)N/N=C/c1coc2cc(Cl)ccc2c1=O", "inhibition": "0.72% (inactive)"}
{"smiles": "CC1=CC(C)(C)Nc2ccc(OC(=O)C(Cc3ccccc3)N3C(=O)C4CCCCC4C3=O)cc21", "note": "(stereo not drawn)", "inhibition": "18.1% (inactive)"}
{"smiles": "COc1ccc(NC(=O)CSc2ncnc3[nH]ncc23)cc1", "inhibition": "36.4% (active)"}
{"smiles": "OCC[C@H]1C[C@@H](O)[C@H](O)[C@]2(OCCCc3ccccc32)O1", "inhibition": "-3.33% (inactive)"}
{"smiles": "CCC(C)c1ccccc1N1CC(C(=O)N2CCN(S(=O)(=O)c3ccc(F)cc3)CC2)CC1=O", "note": "(stereo not drawn)", "inhibition": "2.71% (inactive)"}
{"smiles": "O=C(c1cc(-c2ccc(Cl)s2)nc2ccccc12)N1CCOCC1", "inhibition": "-12.9% (inactive)"}
{"smiles": "CCOc1ccc(C(C)=O)cc1COC(=O)CN1C(=O)NC2(CCCC2)C1=O", "inhibition": "10.1% (inactive)"}
{"smiles": "CCc1nnc(NC(=O)CSc2nnc(Cc3ccccc3)n2-c2ccc(OC)cc2)s1", "inhibition": "-0.09% (inactive)"}
{"smiles": "O=[N+]([O-])c1ccc(O)c(/C=N/Nc2ccccc2[N+](=O)[O-])c1", "inhibition": "0.98% (inactive)"}
{"smiles": "COc1cc(/C=N/NC(=O)c2cc(-c3ccccc3C)nc3ccccc23)cc(OC)c1O", "inhibition": "3% (inactive)"}
{"smiles": "CN(CC1CCCO1)S(=O)(=O)c1ccc(C(=O)Nc2ccc(F)cc2)cc1", "note": "(stereo not drawn)", "inhibition": "2.1% (inactive)"}
{"smiles": "CN1c2ccc(C=O)c3c(C=O)ccc(c23)N(C)C1(C)C", "inhibition": "72.9% (active)"}
{"smiles": "CCOC(=O)c1cnc(-c2ccccc2)nc1Oc1ccc(C)cc1", "inhibition": "2.24% (inactive)"}
{"smiles": "Cc1cccc(NC(=O)c2ccc(S(=O)(=O)N(C)CC3CCCO3)cc2)c1C", "note": "(stereo not drawn)", "inhibition": "-5.06% (inactive)"}
{"smiles": "O=S(=O)(ON(c1ccccc1)S(=O)(=O)c1ccccc1)c1ccccc1", "inhibition": "-0.47% (inactive)"}
{"smiles": "CN(C)c1ccc(N/C=C/C(=O)C(F)(F)F)cc1", "inhibition": "57.6% (active)"}
{"smiles": "Cc1nc2ccccc2c(=O)n1-c1ccc(F)c(NC(=O)c2cccs2)c1", "inhibition": "-6.66% (inactive)"}
{"smiles": "CC1CCC(CN2CCN=C2N(C)C)CC1", "note": "(stereo not drawn)", "inhibition": "1.09% (inactive)"}
{"smiles": "CCCCN1C(N)=NC[C@@H]1Cc1ccccc1", "inhibition": "-4.9% (inactive)"}
{"smiles": "Cc1ccc2nc(-c3ccncc3)cc(C(=O)Nc3ccncc3)c2c1", "inhibition": "0.09% (inactive)"}
{"smiles": "COc1ccc(S(=O)(=O)N2CCOCC2)cc1NC(=O)CSc1ncnc2ccccc12", "inhibition": "38.4% (active)"}
{"smiles": "OCC[C@H]1C[C@H](O)[C@@H](O)[C@]2(CCc3ccccc3O2)O1", "inhibition": "3.69% (inactive)"}
